Key:
[1] = molecular target: T1, ETS1 (UniProt P14921); assay: ETS1 binding intensity (PBM fluorescence), ETS1 alone (arbitrary fluorescence units); higher = stronger binding; settings: ETS1 concentration 1 nM; RUNX1 concentration 0 nM
T1 sequence: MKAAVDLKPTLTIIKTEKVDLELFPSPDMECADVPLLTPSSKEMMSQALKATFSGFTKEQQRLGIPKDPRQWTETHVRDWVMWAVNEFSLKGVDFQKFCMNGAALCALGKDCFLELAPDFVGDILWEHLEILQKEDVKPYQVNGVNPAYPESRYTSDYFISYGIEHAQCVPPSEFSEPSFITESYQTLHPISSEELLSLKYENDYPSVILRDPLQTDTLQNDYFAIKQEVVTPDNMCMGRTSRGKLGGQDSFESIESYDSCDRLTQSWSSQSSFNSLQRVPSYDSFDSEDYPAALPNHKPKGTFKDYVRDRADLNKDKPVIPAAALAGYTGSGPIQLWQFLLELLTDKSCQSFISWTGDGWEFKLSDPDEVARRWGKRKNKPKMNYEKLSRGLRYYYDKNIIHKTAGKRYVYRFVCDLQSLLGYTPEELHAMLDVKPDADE

[2] = molecular target: RUNX1 (UniProt Q01196); assay: RUNX1 binding intensity (PBM fluorescence), RUNX1 alone (arbitrary fluorescence units); higher = stronger binding; settings: RUNX1 concentration 2 nM; ETS1 concentration 0 nM
RUNX1, sequence (Q01196 whole entry): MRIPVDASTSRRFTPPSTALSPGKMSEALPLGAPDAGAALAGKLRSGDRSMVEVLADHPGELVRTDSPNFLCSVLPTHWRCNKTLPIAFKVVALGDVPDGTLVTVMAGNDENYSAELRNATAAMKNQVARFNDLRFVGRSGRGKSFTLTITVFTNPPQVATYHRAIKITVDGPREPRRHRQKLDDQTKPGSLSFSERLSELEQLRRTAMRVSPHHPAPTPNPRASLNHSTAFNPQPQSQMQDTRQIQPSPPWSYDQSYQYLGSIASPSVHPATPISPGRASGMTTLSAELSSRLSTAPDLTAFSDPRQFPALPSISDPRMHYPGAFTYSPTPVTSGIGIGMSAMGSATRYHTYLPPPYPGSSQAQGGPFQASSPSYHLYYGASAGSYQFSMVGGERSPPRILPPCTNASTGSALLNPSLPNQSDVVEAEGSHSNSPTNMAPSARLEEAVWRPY
Method: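 Cooperative gcPBM on 36-bp genomic probes with neighbouring ETS1 and RUNX1 sites. Recombinant human RUNX1 (2 nM) was incubated alone or with ETS1 (25 nM) and detected with anti-RUNX1 antibody plus Alexa488 secondary. Values are medians over 4 replicate spots; the RUNX1+ETS1 data were normalised to the RUNX1-only data. The probes sit in constant array flanks that are not printed.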

[3] = molecular target: T1, ETS1; assay: ETS1 binding intensity (PBM fluorescence) in presence of RUNX1, normalised to ETS1-only experiment (arbitrary fluorescence units); higher = stronger binding; settings: ETS1 concentration 1 nM; RUNX1 concentration 25 nM
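Wherever RUNX1 binding intensity (PBM fluorescence), RUNX1 alone is given: Full-length recombinant human RUNX1 bound to double-stranded 36-bp genomic probes on a high-density microarray, scored as Alexa488 fluorescence per spot via anti-RUNX1 antibody, median of four replicate spots.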

| Sequence | ETS1 binding intensity [1] | RUNX1 binding intensity [2] | ETS1 binding intensity [3] |
| --- | --- | --- | --- |
| CCCCCACATCCTGTTTGGTTTGTGGGACACCTCAAC | 2100 | 849 | 2550 |
| GGCTCGGTGCTGCTTCCTGTGTGGTCAGGATCACAG | 1870 | 846 | 4270 |
| TTGGTGACCTCTTCCTGTCCGCTGTGGTGTTGTTAC | 1080 | 841 | 1240 |
| TCTAGTAAAAGAGGAAGTTCTTAACCACATTTCCAT | 2100 | 1020 | 9250 |
| ACCCGGATGTCGTTGGGCAGGAACTGCGGTGAGGGC | 2580 | 829 | 7980 |
| CTCCCACATCCGAAGCGGCGCAACCCACAACAGCCT | 445 | 1120 | 344 |
| TGGTTTCCGGGCTGGGGTTAGAATAGGCCACAAGGT | 494 | 787 | 536 |
| GACCAGGCGAGAGGATGTGGGTATGAGGGAGGAGCT | 819 | 835 | 1640 |
| CCCCGCGGAACTCTGGCACAGTCAGCTGACCGCAGA | 424 | 1600 | 2000 |
| GTTTACAGGGGACAGGAAATGTGGGTGAACTCAGCC | 6160 | 745 | 4710 |
| CTGTCATCTTCCTGACAGCACGCCCACAAAGGACCA | 482 | 843 | 377 |
| GACATCTTCCGGTTGCTACAGGTTACGGCGGTTGCT | 2700 | 778 | 2640 |
| CCCACTTCCTGTCTGCTTCCCTCCACCGCTCAGACC | 2890 | 1890 | 2650 |
| GGCCCGGCCGGAAGAAGCCACCTCCCCCGCACGCGT | 2410 | 849 | 2860 |
| TCGTGTTCTCTTCCGTTCTGTGGTAGCTTTTTGGTA | 655 | 1470 | 557 |
| AGAAGGAACTACACAGGAAACCCACTGCCTCGATGG | 2430 | 691 | 1640 |
| TATTTCCTGTGCACAGAAGCAGCTGGGCCGCAGAGT | 557 | 697 | 680 |
